Assay [1] addresses T1, Serine/threonine-protein kinase TBK1 (Homo sapiens) (UniProt Q9UHD2).
T1 sequence (whole entry): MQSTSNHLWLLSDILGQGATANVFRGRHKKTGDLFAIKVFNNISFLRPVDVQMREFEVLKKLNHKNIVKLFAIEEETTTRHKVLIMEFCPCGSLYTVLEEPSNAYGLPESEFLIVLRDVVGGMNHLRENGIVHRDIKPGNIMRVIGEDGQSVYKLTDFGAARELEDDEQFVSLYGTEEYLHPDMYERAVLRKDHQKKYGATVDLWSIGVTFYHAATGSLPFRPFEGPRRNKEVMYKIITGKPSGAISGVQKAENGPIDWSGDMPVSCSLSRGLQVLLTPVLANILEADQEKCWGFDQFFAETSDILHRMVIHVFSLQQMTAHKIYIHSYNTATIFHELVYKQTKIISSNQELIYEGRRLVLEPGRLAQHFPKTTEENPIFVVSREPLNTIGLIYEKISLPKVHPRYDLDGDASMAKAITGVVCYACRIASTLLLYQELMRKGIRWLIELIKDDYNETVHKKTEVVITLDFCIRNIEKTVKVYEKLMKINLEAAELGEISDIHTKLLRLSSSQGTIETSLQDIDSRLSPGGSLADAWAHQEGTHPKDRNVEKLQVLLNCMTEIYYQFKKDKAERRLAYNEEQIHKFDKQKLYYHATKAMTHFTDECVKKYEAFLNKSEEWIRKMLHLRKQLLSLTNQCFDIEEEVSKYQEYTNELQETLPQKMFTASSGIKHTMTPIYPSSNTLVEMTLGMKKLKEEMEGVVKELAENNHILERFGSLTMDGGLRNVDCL
The note with it: at 10 µM.

The target in assay [2] is T2, TGF-beta receptor type-1 (Homo sapiens) (UniProt P36897).
T2 sequence (whole entry): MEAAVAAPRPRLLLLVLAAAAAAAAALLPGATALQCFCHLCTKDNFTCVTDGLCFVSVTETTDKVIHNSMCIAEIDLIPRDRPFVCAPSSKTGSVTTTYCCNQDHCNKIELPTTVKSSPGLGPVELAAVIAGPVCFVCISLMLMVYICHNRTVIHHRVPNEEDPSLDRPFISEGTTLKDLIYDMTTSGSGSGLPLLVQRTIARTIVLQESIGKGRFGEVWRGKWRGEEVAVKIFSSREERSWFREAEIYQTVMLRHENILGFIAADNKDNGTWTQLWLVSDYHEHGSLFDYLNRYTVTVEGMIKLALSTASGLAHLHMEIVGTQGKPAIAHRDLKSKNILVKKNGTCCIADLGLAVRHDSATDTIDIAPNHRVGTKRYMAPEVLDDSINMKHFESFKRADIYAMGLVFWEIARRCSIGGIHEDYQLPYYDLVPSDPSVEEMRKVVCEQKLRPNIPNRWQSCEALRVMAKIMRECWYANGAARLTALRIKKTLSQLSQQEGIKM
The note with it: at 1 µM.

Assay [3] deals with T2, TGF-beta receptor type-1 (Homo sapiens). Particulars: at 10 µM.
Assay [4] deals with Insulin-like growth factor 1 receptor (Homo sapiens) (UniProt P08069). The note with it: at 1 µM.
Sequence of Insulin-like growth factor 1 receptor (Homo sapiens) (P08069 31-736 limits assumed): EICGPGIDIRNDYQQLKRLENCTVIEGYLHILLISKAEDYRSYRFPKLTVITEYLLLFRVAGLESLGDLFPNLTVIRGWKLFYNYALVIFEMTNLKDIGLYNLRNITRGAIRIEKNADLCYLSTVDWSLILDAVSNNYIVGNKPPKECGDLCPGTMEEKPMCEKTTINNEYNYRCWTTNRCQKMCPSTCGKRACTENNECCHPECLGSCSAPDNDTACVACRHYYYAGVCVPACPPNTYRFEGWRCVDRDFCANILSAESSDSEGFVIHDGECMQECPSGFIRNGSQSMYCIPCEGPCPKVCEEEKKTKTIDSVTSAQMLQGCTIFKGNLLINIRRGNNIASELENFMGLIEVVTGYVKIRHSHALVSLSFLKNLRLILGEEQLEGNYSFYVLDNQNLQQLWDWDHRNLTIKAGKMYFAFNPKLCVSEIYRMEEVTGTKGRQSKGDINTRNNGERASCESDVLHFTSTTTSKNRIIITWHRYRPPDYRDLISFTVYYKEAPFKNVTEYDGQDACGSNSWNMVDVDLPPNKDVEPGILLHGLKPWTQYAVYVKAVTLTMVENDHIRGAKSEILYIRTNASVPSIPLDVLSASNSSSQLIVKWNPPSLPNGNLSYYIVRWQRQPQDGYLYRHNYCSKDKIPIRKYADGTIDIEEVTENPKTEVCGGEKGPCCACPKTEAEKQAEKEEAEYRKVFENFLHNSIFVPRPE
Sequence of Insulin-like growth factor 1 receptor (Homo sapiens) (P08069 741-1367 limits assumed): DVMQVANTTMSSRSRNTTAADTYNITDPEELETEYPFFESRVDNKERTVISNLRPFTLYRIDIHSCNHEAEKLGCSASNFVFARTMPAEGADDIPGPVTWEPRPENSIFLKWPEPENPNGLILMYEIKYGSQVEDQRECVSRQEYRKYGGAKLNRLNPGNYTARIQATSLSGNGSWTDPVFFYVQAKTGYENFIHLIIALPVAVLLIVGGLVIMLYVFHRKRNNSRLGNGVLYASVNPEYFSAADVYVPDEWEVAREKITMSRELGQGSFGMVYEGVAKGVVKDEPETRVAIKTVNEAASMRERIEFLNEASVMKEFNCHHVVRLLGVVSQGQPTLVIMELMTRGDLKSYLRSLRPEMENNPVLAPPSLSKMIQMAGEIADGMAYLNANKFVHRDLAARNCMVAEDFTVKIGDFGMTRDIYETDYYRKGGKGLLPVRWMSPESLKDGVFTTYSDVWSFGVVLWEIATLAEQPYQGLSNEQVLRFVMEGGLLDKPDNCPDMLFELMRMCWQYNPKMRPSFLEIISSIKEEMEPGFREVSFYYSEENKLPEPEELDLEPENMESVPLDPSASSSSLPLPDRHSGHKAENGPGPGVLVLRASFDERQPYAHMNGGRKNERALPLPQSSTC
For assay [5] the target is unchanged. Particulars: at 10 µM.
In assay [6] the target is T3, Inhibitor of nuclear factor kappa-B kinase subunit alpha (Homo sapiens) (UniProt O15111).
T3 sequence (whole entry): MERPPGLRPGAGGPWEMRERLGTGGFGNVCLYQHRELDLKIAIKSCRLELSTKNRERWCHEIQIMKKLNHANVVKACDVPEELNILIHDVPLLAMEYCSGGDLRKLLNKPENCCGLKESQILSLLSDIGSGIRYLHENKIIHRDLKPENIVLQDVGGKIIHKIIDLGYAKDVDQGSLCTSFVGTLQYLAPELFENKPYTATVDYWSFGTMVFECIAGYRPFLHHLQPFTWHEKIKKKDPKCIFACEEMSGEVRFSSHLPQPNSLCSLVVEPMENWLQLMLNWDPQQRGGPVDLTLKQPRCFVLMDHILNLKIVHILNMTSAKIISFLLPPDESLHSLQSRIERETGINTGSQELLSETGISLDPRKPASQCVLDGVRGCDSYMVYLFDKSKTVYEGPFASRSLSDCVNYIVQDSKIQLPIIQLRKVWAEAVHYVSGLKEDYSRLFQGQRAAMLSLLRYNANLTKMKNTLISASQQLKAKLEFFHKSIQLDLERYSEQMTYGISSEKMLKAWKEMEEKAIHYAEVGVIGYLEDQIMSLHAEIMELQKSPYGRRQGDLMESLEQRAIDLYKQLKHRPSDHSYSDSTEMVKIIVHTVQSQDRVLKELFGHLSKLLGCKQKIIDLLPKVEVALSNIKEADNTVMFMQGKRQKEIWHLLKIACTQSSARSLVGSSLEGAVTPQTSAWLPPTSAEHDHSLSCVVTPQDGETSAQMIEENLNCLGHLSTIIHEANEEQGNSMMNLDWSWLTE
Particulars: at 1 µM.

The target in assay [7] is T3, Inhibitor of nuclear factor kappa-B kinase subunit alpha (Homo sapiens). Particulars: at 10 µM.
For assay [8], the target named is T4, Inhibitor of nuclear factor kappa-B kinase subunit beta (Homo sapiens) (UniProt O14920).
T4 sequence (whole entry): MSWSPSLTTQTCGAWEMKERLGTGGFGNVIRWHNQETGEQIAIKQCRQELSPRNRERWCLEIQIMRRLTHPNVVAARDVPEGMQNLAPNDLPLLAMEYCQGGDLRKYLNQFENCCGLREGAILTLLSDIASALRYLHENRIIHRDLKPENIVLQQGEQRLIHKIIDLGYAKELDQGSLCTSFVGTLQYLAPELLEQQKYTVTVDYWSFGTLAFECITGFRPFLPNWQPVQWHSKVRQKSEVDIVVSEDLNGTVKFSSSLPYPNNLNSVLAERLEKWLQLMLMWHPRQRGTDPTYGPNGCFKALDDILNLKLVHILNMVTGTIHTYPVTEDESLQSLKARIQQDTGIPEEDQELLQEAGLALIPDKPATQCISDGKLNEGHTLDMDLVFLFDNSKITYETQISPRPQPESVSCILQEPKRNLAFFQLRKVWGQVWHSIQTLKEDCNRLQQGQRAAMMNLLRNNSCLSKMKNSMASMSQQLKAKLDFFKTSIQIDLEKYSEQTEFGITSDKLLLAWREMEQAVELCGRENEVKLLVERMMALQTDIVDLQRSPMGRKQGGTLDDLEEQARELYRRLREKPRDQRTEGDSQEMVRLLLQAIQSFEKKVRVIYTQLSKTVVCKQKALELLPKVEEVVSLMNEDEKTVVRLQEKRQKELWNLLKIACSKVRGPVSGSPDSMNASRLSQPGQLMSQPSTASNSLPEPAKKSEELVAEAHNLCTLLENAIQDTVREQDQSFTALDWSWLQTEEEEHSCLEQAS
The note with it: at 1 µM.

Assay [9] deals with T4, Inhibitor of nuclear factor kappa-B kinase subunit beta (Homo sapiens). The note with it: at 10 µM.
Assay [10] addresses Insulin receptor (Homo sapiens) (UniProt P06213). Particulars: at 1 µM.

Sequence of Insulin receptor (Homo sapiens) (P06213 28-758 limits assumed): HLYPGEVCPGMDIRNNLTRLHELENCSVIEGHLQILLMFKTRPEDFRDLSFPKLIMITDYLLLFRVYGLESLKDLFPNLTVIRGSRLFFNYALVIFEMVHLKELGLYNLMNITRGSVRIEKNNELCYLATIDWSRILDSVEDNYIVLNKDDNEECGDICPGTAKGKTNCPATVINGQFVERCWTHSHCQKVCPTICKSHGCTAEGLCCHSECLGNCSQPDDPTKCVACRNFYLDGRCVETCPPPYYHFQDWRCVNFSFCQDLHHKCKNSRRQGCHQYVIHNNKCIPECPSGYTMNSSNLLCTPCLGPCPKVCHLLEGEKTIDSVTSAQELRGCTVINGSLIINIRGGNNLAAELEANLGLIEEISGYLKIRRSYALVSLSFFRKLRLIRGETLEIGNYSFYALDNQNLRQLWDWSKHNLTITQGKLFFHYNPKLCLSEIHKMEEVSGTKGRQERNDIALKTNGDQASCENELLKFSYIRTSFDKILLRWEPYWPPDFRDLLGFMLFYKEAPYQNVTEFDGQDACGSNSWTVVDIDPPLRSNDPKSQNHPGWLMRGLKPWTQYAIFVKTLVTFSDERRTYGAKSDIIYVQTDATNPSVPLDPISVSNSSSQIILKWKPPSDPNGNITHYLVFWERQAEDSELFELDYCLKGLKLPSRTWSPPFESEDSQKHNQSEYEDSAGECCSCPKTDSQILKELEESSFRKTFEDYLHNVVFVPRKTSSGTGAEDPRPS
Sequence of Insulin receptor (Homo sapiens) (P06213 763-1382 limits assumed): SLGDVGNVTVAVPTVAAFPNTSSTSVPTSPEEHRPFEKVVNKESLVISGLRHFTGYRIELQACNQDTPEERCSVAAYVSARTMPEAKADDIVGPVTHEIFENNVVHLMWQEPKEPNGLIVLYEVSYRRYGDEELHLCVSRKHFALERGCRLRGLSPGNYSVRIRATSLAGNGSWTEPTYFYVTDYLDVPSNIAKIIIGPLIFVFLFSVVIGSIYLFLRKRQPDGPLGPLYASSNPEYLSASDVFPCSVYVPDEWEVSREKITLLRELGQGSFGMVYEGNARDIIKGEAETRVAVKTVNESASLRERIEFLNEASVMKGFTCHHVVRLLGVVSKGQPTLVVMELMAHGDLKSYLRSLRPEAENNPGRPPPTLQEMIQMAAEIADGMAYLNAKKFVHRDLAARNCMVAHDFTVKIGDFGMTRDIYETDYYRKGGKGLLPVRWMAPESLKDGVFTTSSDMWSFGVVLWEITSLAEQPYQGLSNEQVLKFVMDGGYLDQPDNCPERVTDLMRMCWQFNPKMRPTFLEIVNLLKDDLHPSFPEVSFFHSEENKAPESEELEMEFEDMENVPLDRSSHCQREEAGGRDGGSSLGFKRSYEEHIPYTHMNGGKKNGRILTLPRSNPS

For `CN(C)c1ccc(/C=C2\C(=O)Nc3ccccc32)cc1`, the residual activity in assay [1] turned out to be 45%; in assay [2], 93%; in [3], 98%; in assay [4], 105%; in assay [5] it was 103%; in assay [6], 102%. Moreover, the residual activity in assay [7] was found to be 120%; in [8], 112%; in assay [9], 93%; in [10], 99%.

The term residual activity denotes the signal under treatment as a percentage of the control signal.
